Screens deposited in PubChem by National Center for Advancing Translational Sciences (NCATS).
Sampled rows, rich in hits. Any-hit rate of the full collection: about 17%.
DT40 TDP1 no CPT = qHTS for Inhibitors of human tyrosyl-DNA phosphodiesterase 1 (TDP1): qHTS in cells in absence of CPT | DT40 Tdp1-/- hTDP1 cells, no CPT, ATP luminescence, 48 h | Potency, µM (top dose mostly 46.2 µM), most hits filed as inhibitors | actives 15% (n = 420,000) | AID 686978, 2013; also: nearly all actives have a fitted effect of over 55% in size
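Camptothecin absent (DMSO only). Human TDP1-complemented DT40 knockout cells, 400 cells/well, 37 °C for minimum 48 hr; ATP measured via CellTiter-Glo, 30 min dark incubation, luminescence.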
HepG2 viability = qHTS for Inhibitors of TGF-b: Cytotox Counterscreen | AID 588856, 2011 | Potency, µM (titrated, usually from 46.1 µM), actives largely listed as cytotoxic | HepG2 CAGA-GFP viability, ATP luminescence, 18 h | actives 0.76% (n = 410,000)
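CellTiter-Glo luminescence gave cytotoxicity after 18 hours at 37 degrees C. The cells were HepG2 CAGA-GFP in 1% FBS DMEM, stimulated with 500 pg/mL TGF-beta after compound addition. %Activity was normalised to no-cell wells (complete cell-killing) and DMSO (no toxicity), and curves were fitted and classified.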
TGFb SMAD3 inh = qHTS for Inhibitors of TGF-b. HepG2 CAGA-GFP TGF-b/SMAD3 reporter, GFP fluorescence, 18 h; TGF-beta stimulated, 500 pg/mL final. actives 1.2% (n = 410,000). Potency, µM (titrated, usually from 46.1 µM), actives largely listed as inhibitors; also: nearly all actives have a fitted effect of over 65% in size
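Cell-based qHTS in HEPG2 carrying a CAGA-GFP Smad reporter; compounds added before 500 pg/mL final TGF-beta, 18 h incubation at 37 degrees C, GFP fluorescence quantified per cell by imaging cytometry.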
ATXN2 expr inh = Primary qHTS for Inhibitors of ATXN expression. actives 0.72% (n = 360,000). Potency, µM (titrated, usually from 57 µM), most hits filed as inhibitors. AID 1745845, 2022. HEK-293 ATXN2-luciferase reporter, luminescence, 24 h; also: nearly all actives have a fitted effect of over 55% in size
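qHTS (up to 57 uM final) was run with 24 h compound exposure of reporter cells at 37 °C. Each well was multiplexed: SteadyGlo luminescence measured ATXN2-luciferase expression after a fluorogenic Gly-Phe-AFC viability readout (25 uM final).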
ATXN viability = Viability Counterscreen for Primary qHTS for Inhibitors of ATXN expression; actives 0.49% (n = 400,000); Potency, µM (series often up to 56.7 µM), actives largely listed as cytotoxic; S2 cells (HEK-293 line with an ATXN2-luciferase reporter) viability, CellTiter-Fluor protease fluorescence, 24 h; also: nearly all actives have a fitted effect of over 40% in size
DT40 TDP1 CPT = qHTS for Inhibitors of human tyrosyl-DNA phosphodiesterase 1 (TDP1): qHTS in cells in presence of CPT; actives 12% (n = 420,000); Potency, µM (titrated, usually from 46.2 µM), actives largely listed as inhibitors; chicken DT40 Tdp1-/-;hTDP1 cells + 20 nM CPT, ATP luminescence, 48 h; AID 686979, 2013; also: nearly all actives have a fitted effect of over 55% in size
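Chicken DT40 Tdp1-/- cells stably complemented with human TDP1 were seeded at 400 cells/well in medium containing 20 nM camptothecin, exposed to pin-transferred compounds, and grown at 37 °C for at least 48 hr. Viability was read as ATP luminescence.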
Large screens that a line does not name were inactive; ! = not confirmed by another sample. Calls follow the shape of the dose curve; as a rule, active = well fitted curve in the direction sought with a large enough effect; inconclusive = small, poorly fitted or top-dose-only effect, or another doubt; inactive = no such curve, though single readings can be large; an effect the other way counts as inactive or inconclusive.

CCCn1c2ccccc2c2cnn(CC(=O)N(Cc3ccccc3)C(C)C)c(=O)c21	DT40 TDP1 no CPT 18µM, DT40 TDP1 CPT 23µM
CCn1cc(C(=O)N[C@@H](CCSC)C(=O)NCCCN2CCOCC2)c(=O)c2cc3c(cc21)OCO3	none
CCc1nc2c(OCc3ccccc3C(=O)OC)cccn2c1N(C)C(=O)Nc1ccccc1OC	DT40 TDP1 no CPT inconclusive, ATXN2 expr inh inconclusive, ATXN viability inconclusive, DT40 TDP1 CPT inconclusive
COCCn1c(=O)c(-c2cn(C)c3ccccc23)nc2cnc(Oc3ccccc3)nc21	none (no result: HepG2 viability, TGFb SMAD3 inh, ATXN2 expr inh, ATXN viability)
COC(=O)c1ccc(OCC(O)CN2CCc3cc(OC)c(OC)cc3C2c2ccccc2)cc1 (configuration not stated)	DT40 TDP1 no CPT 5.8µM, TGFb SMAD3 inh inconclusive, DT40 TDP1 CPT 5.8µM
CC(C)c1ccc(Nc2c(-c3ccccc3O)nc3cnccn23)cc1	DT40 TDP1 no CPT 21µM, TGFb SMAD3 inh inconclusive, ATXN2 expr inh inconclusive, DT40 TDP1 CPT inconclusive (no result: ATXN viability)
CCOC(=O)C1=CCN(S(=O)(=O)c2ccc(F)cc2)C1c1ccc(F)cc1 (configuration not stated)	DT40 TDP1 no CPT 14.6µM, DT40 TDP1 CPT inconclusive (no result: HepG2 viability, TGFb SMAD3 inh, ATXN2 expr inh, ATXN viability)
O=C(CSc1nc2ccccc2c(=O)[nH]1)c1ccc(O)cc1O	DT40 TDP1 no CPT inconclusive, DT40 TDP1 CPT 13µM
COc1cc2c(cc1OC)C(c1ccccc1)N(C(=O)c1ccco1)CC2 (configuration not stated)	DT40 TDP1 no CPT 20.6µM, DT40 TDP1 CPT 20.6µM
CCCS(=O)(=O)NC(=O)C1(C)CCN(C(=O)c2cccc(C)c2C)C1 (configuration not stated)	none
Cn1c(C(=O)NC2CCCCCC2)cc2c(=O)n(C)c3ccccc3c21	DT40 TDP1 no CPT 16µM, DT40 TDP1 CPT 15µM
COc1ccc(NC(=O)c2ccco2)cc1NC(=O)C(C)(C)Oc1ccc(Cl)cc1	DT40 TDP1 no CPT inconclusive, TGFb SMAD3 inh inconclusive, ATXN2 expr inh inconclusive, ATXN viability inconclusive, DT40 TDP1 CPT 18µM
COc1ccc(NS(=O)(=O)c2ccc(C)c(C(=O)NCCCn3ccnc3)c2)cc1	none (no result: ATXN2 expr inh)
CC1=C(c2ccc(C(C)C)cc2)S(=O)(=O)NC1=NCCCN1CCN(c2ccccc2F)CC1	DT40 TDP1 no CPT inconclusive, TGFb SMAD3 inh inconclusive, DT40 TDP1 CPT inconclusive (no result: ATXN2 expr inh, ATXN viability)
Cc1ccc(S(=O)(=O)N(C)c2ccc(C(=O)NCC(c3ccccc3)N3CCCC3)cc2)cc1 (configuration not stated)	DT40 TDP1 no CPT 21µM, TGFb SMAD3 inh inconclusive, ATXN viability inconclusive, DT40 TDP1 CPT inconclusive (no result: ATXN2 expr inh)
CCOc1ccc2oc(=O)cc(C)c2c1	none
COc1ccccc1NS(=O)(=O)c1cc(NC(C)=O)ccc1N1CCCCC1	none
CCN1C(=O)C(CC(=O)Nc2ccc(OC)cc2)N(CCCN2CCN(c3ccc(F)cc3)CC2)C1=S (configuration not stated)	DT40 TDP1 no CPT 13µM, DT40 TDP1 CPT 23.1µM
CCCCC/C=C\C/C=C\C/C=C\C/C=C\CCCC(=O)O[C@@H](CO)COC(=O)CCCCCCCCCCCCCCCCC	none (no result: HepG2 viability, TGFb SMAD3 inh, ATXN2 expr inh, ATXN viability)
Cc1ccc(-c2nc3c(c(=O)c4ccccc4n3C)c(=O)n2Cc2ccco2)cc1	DT40 TDP1 no CPT inconclusive
COC(=O)c1cc(-c2c(-c3cc(OC)c(OC)c(OC)c3)noc2C)cc([N+](=O)[O-])c1	DT40 TDP1 no CPT 16.4µM, TGFb SMAD3 inh inconclusive, DT40 TDP1 CPT 16.4µM
CC(=O)N1CCN(c2ccc(S(=O)(=O)N3CCOCC3)cc2[N+](=O)[O-])CC1	none
CC(O)(c1ccc(F)c(F)c1)c1nc(-c2ccc3ccccc3c2)cs1 (configuration not stated)	DT40 TDP1 no CPT inconclusive, TGFb SMAD3 inh inconclusive, DT40 TDP1 CPT 18µM
COc1ccc(OC)c(C2CC(=O)c3c([nH]c(C(=O)OC4CCC(C)CC4)c3C)C2)c1 (configuration not stated)	DT40 TDP1 no CPT 8.2µM, ATXN viability inconclusive, DT40 TDP1 CPT 15µM
CCn1c(=O)cc(OCC(=O)N2CCN(c3cccc(Cl)c3)CC2)c2ccccc21	DT40 TDP1 no CPT 15µM, DT40 TDP1 CPT 23µM
CC(C)N1CCN(Cc2cc(F)ccc2-n2cccn2)CC1CCO (configuration not stated)	none
CCOC(=O)c1ccc(S(=O)(=O)N2CCN(C/C=C/c3ccccc3)CC2)cc1	DT40 TDP1 no CPT 13µM, DT40 TDP1 CPT inconclusive
Cc1onc(-c2c(F)cccc2Cl)c1C(=O)ONC(=O)c1ccco1	none (no result: ATXN2 expr inh)
Cc1cccc(NC(=S)NCCC(c2ccccc2)c2ccccc2)c1	DT40 TDP1 no CPT 16µM, TGFb SMAD3 inh 11µM, DT40 TDP1 CPT inconclusive
CCOc1ccc(CCNC(=O)COC(=O)c2c(C)nn(-c3ccccc3)c2C)cc1OCC	DT40 TDP1 CPT inconclusive
COc1ccc(CCNc2ncnc3sc(C(=O)N(C)C)c(C)c23)cc1OC	none (no result: HepG2 viability, TGFb SMAD3 inh, ATXN2 expr inh)
O=C(CC12CC3CC(CC(C3)C1)C2)NC(=S)N1CCCCC1	DT40 TDP1 no CPT inconclusive
COc1ccc(CCn2c(=N)c(C(=O)NC3CCCCC3)cc3c(=O)n4ccccc4nc32)cc1	DT40 TDP1 no CPT 4.1µM, ATXN viability inconclusive, DT40 TDP1 CPT 6.5µM
CC(=O)c1ccc(N2CCN(c3ccc(S(=O)(=O)NCCN(C)C)cc3[N+](=O)[O-])CC2)cc1	DT40 TDP1 no CPT inconclusive, DT40 TDP1 CPT inconclusive (no result: ATXN2 expr inh)
COc1ccc(C(=O)/C=C/c2ccc(O)cc2)cc1	DT40 TDP1 no CPT inconclusive
CCSc1nnc(Cn2c(=O)sc3ccccc32)n1C	DT40 TDP1 CPT 13µM
OCCCNc1nc(-c2ccc(Cl)cc2)nnc1-c1ccc(Br)cc1	DT40 TDP1 no CPT 20.6µM, DT40 TDP1 CPT 23.1µM
